Assay outcomes: PubChem BioAssay, National Center for Advancing Translational Sciences (NCATS)
HP1b chromo inh: inhibitors of HP1-beta chromodomain binding to methylated histone tails; 390,000 compounds, 0.56% hits; Potency, µM (top dose mostly 114 µM), actives largely listed as inhibitors; AID 540317; P83916; AlphaScreen HP1-beta / biotin-H3K9me3 peptide binding; also: nearly all actives have a fitted effect of over 70% in size
Target sequence (P83916 whole entry, looked up): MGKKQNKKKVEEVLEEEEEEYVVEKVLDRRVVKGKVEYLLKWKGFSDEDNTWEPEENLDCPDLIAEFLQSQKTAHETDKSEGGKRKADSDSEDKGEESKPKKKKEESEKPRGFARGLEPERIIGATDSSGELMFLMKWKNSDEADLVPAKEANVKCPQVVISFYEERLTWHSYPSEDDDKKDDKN
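Compound inhibition of the preformed complex between 50 nM HP1-beta and 50 nM biotinylated H3K9me3 peptide was read by AlphaScreen. Buffer was PBS pH 7.4 with 0.01% Tween-20. Incubations ran 30 min at room temperature, with 10 ug/mL donor/acceptor beads.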
JMJD2A Tudor inh: JMJD2A Tudor domain (human) inhibition | O75164 | AlphaScreen JMJD2A-Tudor / H3K4me3 peptide binding | Potency, µM (highest dose often 114 µM), usual class: inhibitors | 390,000 compounds, 4.4% hits; also: nearly all actives have a fitted effect of over 50% in size
L3MBTL1 inh: L3MBTL1 (human) inhibition; Q9Y468; AlphaScreen L3MBTL1–H3K9me1 peptide binding; Potency, µM (doses to about 57.1 µM), actives largely listed as inhibitors; 230,000 compounds, 0.66% hits; AID 485360; also: nearly all actives have a fitted effect of over 60% in size
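AlphaScreen assay: L3MBTL1 (50 nM final) was preincubated 30 min at room temperature with biotinylated H3(1-15)K9me1 peptide (75 nM final), then 30 min with library compounds; streptavidin donor and nickel chelate acceptor beads (10 ug/mL final) added, 30 min dark.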
G9a inh-1: inhibitors of human histone lysine methyltransferase G9a; Q96KQ7; 350,000 compounds, 8.8% hits; G9a H3K9 monomethylation, AlphaScreen, 2 h; Potency, µM (doses to about 102 µM), usual class: inhibitors; also: nearly all actives have a fitted effect of over 75% in size
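Methyltransferase reactions run at room temperature for 2 h (20 nM enzyme, 500 nM biotin-H3K9 peptide, 20 uM SAM) after a 15 min compound preincubation; product detected by AlphaScreen beads and anti-H3K9me1 antibody.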
BAZ2B inh: BAZ2B (human) inhibition | Q9UIF8 | AlphaScreen BAZ2B-H3K14Ac peptide displacement | Potency, µM (titrated, usually from 114 µM), most hits filed as inhibitors | 360,000 compounds, 4.4% hits | AID 504333; also: nearly all actives have a fitted effect of over 60% in size
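AlphaScreen displacement: compounds (up to 110uM) incubated 30 min at room temperature with a preformed 50 nM BAZ2B/50 nM biotinylated H3K14Ac peptide complex in PBS pH 7.4 with Tween-20. Donor and acceptor beads at 10 ug/mL final added, 20 min light-protected before reading.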
Sfp inh: inhibitors of Bacillus subtilis Sfp phosphopantetheinyl transferase; Potency, µM, actives largely listed as inhibitors; 310,000 compounds, 3.5% hits; Q9F4F7; Biochemical Sfp PPTase activity, qHTS;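 also: the enzyme is Sfp with the accession as filed and its product quenches rhodamine fluorescence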
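Compounds were incubated with enzyme (final 15 nM) for 15 min at room temperature before substrate addition started the reaction. Fluorescence at 525 nm excitation, 598 nm emission was recorded immediately and after 30 minutes.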
JMJD2E confirm: JMJD2E (human) demethylase inhibition, confirmation; 140 compounds, 93% hits; Potency, µM (titrated, usually from 56.8 µM), actives largely listed as inhibitors; shares compounds with JMJD2A Tudor inh; Recombinant JMJD2E, FDH-coupled NADH fluorescence (FDH is formaldehyde dehydrogenase)
Target sequence (B2RXH2 1-337 limits assumed): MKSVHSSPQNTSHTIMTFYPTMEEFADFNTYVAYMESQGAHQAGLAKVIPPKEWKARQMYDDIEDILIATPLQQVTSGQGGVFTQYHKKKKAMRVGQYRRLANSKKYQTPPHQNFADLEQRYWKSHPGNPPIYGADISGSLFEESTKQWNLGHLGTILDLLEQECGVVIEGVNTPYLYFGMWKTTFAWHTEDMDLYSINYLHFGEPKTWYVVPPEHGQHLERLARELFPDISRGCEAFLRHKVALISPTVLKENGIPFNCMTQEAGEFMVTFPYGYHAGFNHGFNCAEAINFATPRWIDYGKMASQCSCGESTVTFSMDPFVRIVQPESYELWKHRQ
FDH counter: blocks Pseudomonas putida formaldehyde dehydrogenase, flagging JMJD2E artifacts. shares compounds with JMJD2A Tudor inh. FDH enzyme assay, NADH fluorescence kinetic. Potency, µM (titrated, usually from 56.7 µM), most hits filed as inhibitors. 140 compounds, 10% hits. AID 2680
G9a inh-2: confirmation of human histone methyltransferase G9a inhibitors; shares compounds with JMJD2A Tudor inh; G9a H3K9 monomethylation, AlphaScreen, 2 h; Potency, µM, hits mostly inhibitors; 370 compounds, 89% hits; AID 588344; also: nearly all actives have a fitted effect of over 65% in size
RGS4 confirm: confirmation of human RGS4 inhibitors; Potency, µM, usual class: inhibitors; RGS4 GAP activity, Transcreener GDP fluorescence polarization; shares compounds with JMJD2A Tudor inh; 25 compounds, 80% hits
Target sequence (P49798 whole entry, looked up): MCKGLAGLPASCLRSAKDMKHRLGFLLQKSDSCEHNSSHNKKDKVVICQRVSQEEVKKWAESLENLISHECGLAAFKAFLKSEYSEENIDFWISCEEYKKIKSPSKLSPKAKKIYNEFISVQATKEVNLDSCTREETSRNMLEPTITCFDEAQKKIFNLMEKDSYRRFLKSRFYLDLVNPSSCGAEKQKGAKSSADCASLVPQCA
Hits are given with their value; n = inactive; u = inconclusive; x = not tested or not shown; [ ] = another dose, or the depositor's remark. Compounds with a hit are over-represented: about 12% of the library has one in this group of screens. Calls follow the shape of the dose curve; as a rule, active = well fitted curve in the direction sought with a large enough effect; inconclusive = small, poorly fitted or top-dose-only effect, or another doubt; inactive = no such curve, though single readings can be large; an effect the other way counts as inactive or inconclusive.

SMILES	HP1b chromo inh	JMJD2A Tudor inh	L3MBTL1 inh	G9a inh-1	BAZ2B inh	Sfp inh	G9a inh-2	others
NC(=O)n1c(O)c(C(=O)c2cccs2)c2cc(Cl)ccc21	x	x	x	u	x	n	x
Oc1ccc(CNc2ccccc2)c2cccnc12	u	79µM	u	1.3µM	32µM	n	x	JMJD2E confirm=2µM;FDH counter=n
CCN(CC)c1ccc(NC(=O)c2cc(Cl)ccc2OC)cc1	35µM	45µM	x	2.5µM	u	n	1.4
c1ccc(Nc2ccccc2Nc2ccccn2)nc1	n	n	n	u	n	n	x
CC(C)n1cnc2cc(NCc3ccco3)ccc21	n	u	n	u	n	n	14
O=C(CSc1cccc2cccnc12)N1CCCC1	u	u	u	u	n	u	x	JMJD2E confirm=32µM;FDH counter=11µM
Cc1ccc(C(=O)Nc2ccc(N3CCCC3)cc2)cc1	n	n	u	1.6µM	n	n	1.3
CCN1c2ccccc2NC2N=C(OC)C(c3ccccc3)C21 (stereo not given)	u	50µM	x	u	45µM	n	11
COc1ccc(-c2cc(C(=O)Nc3c(C)nn(Cc4ccc(F)cc4)c3C)no2)cc1OC	n	n	x	n	n	x	x
COc1ccc(C(=O)NCCS(=O)(=O)NCc2ccc3c(c2)OCO3)cc1	n	n	n	n[0.501 µM]	n	x	x
C/C=C/c1ccc(OCC(=O)O)c(OC)c1	n	n	n	n	n	n	x
COC(=O)c1ccc(OC(=O)C2CC(=O)N(c3ccc(C)cc3C)C2)cc1 (stereo not given)	n	n	n[11.4 µM]	u	n	n	28
COC(=O)c1ccc(NC(=O)CCn2cnnn2)c(C)c1	n	n	x	n	n	x	x
Nc1ccc2nc(-c3cccnc3)[nH]c2c1	n	n	n	n	n	n	x
CCN(CC)c1ccc(NC(=O)COC(=O)C2CCN(c3ccc(C(F)(F)F)cn3)CC2)cc1	u	16µM	u	1.6µM	u	x	2.8
O=C(Nc1ccc(N2CCCC2)cc1)c1cccc(F)c1	u	50µM	n	u	u	n	1.6
COCCNC(=O)C(=O)NCC(c1cccnc1)N1CCN(c2ccccc2)CC1 (stereo not given)	n	n	x	n	n	x	x
Oc1ccc(NCc2ccc(OCc3ccccc3)cc2)cc1	u	56µM	x	7.9µM	40µM	56µM	1.3
COc1cccc(NC(=O)C2CC(=O)n3cnnc3S2)c1 (stereo not given)	n	18µM	n	0.63µM	u	45µM	0.18
COC(=O)c1c(-c2cccs2)csc1NC(=O)COc1ccc(C(C)C)cc1	u	n	x	2.2µM	n	x	8.1
CCCn1cnc2cc(NCc3ccccc3OCC)ccc21	u	56µM	x	1.8µM	40µM	x	2.6
CCN1CCN(c2ccc(S(=O)(=O)N3CCCCC3)cc2NC(=O)/C=C/c2cc(OC)ccc2OC)CC1	n	n	x	u	u	n	x
CCOC(=O)CNC(=O)CSc1nnc(-c2ccccc2)n1Cc1ccco1	n	45µM	x	u	n	13µM	4.5
CCOc1ccc(-c2nc(C#N)c(NCC3CCCO3)o2)cc1 (stereo not given)	n	n	x	n	n	n	x
CCOc1ccc(CNc2ccc3c(c2)nc(C)n3C)cc1	n	n	n[11.4 µM]	1.6µM	n	n	6.3
SMILES	HP1b chromo inh	JMJD2A Tudor inh	L3MBTL1 inh	G9a inh-1	BAZ2B inh	Sfp inh	G9a inh-2	others
COc1ccc(C(=O)c2sc(Nc3cccc(OC)c3)c(C(=O)Nc3cccc(C)c3C)c2N)cc1	n	u	x	u	n	n	4.5
CC(C)c1ccc(Nc2c(-c3ccco3)nc3ccccn23)cc1	n	u	x	u	u	x	x	RGS4 confirm=u
COc1cccc(OC)c1C(=O)N1CCN(Cc2ccccc2C(F)(F)F)CC1	u	7.9µM	x	u	20µM	u	4.5
COc1cccc(C2CC(c3ccccc3Cl)n3nc(N)nc3N2)c1 (stereo not given)	n	n	n	n	n	n	x
Nc1ccccc1Oc1ccccc1	x	x	x	x	x	n	x
CC(=O)C1=C(O)C(=O)N(c2ccc(Br)cn2)C1c1ccccc1F (stereo not given)	n	n	n	u	n	n	x
O=C(Nc1ccc(Cl)cc1)c1ccc2c(c1)N(Cc1ccccc1)CCS2	n	n	x	n	n	x	x
COc1ccc(Cc2nnc(SCC(=O)NC3CCCCC3)n2C)cc1	n	n	x	u	n	n	10
Cc1ccccc1NCc1ccc(O)c2ncccc12	u	28µM	u	1.1µM	50µM	n	x	JMJD2E confirm=1.4µM;FDH counter=n
CCOC(=O)c1ccc(NC(=O)CSc2cn(CC(=O)N3CCCC3)c3ccccc23)cc1	n	n	x	n	n	x	x
COc1ccc(CN2CCc3ccccc3C2)cc1Br	n	28µM	n	2.2µM	50µM	79µM	11
O=C(NCCCN1CCN(c2ccccc2F)CC1)c1nnc(Cc2ccc(Cl)cc2Cl)o1	n	n	x	n	u	x	x
Oc1ccc(NCc2ccccc2OCc2ccccc2F)cc1	u	56µM	u	3.2µM	45µM	u	x	JMJD2E confirm=20µM;FDH counter=u
COc1ccc(N2CCC(CNC(=O)Nc3ccccc3)C2)cc1 (stereo not given)	45µM	18µM	x	u	50µM	n	1
Cc1ccc(Cc2nc3ccccc3nc2SCC(=O)Nc2ccc3c(c2)OCO3)cc1	n	n	x	n	n	x	x
Cc1c(C)n(Cc2ccccc2)c2ccc(C(=O)OCCN(C)C)cc12	u	56µM	u	u	22µM	n	32
COc1ccc(-c2cc(=O)c3c(O)c(OC)c(OC)c(OC)c3o2)cc1	n	n	x	x	x	n	x
O=C(CSc1ncc(S(=O)(=O)c2ccc(Cl)cc2)c(=O)[nH]1)Nc1ccc2c(c1)OCCO2	n	n	x	n	n	x	x
CCOC(=O)C1(Cc2cccc(OC)c2)CCCN(Cc2nccn2CC)C1 (stereo not given)	n	n	n	n	n	n	x
COc1ccc(S(=O)(=O)N(CC(=O)NC(C)c2ccccc2)c2ccc(C)cc2)cc1OC (stereo not given)	n	n	x	u	n	x	x
COc1ccc(N2CCN(C(=O)CCS(=O)(=O)c3ccc(OC)cc3)CC2)cc1	n	n	x	u	n	n	x
O=C1/C(=C/c2cccnc2)SC(=S)N1Cc1ccco1	n	u	x	x	x	x	x
COc1ccc(OC)c(CN2CCN(C(=O)c3cccc4ccccc34)CC2)c1	22µM	10µM	n	2.5µM	40µM	n	22
CCc1ccc(NC(=O)CN2C(=O)C(c3ccc(C)cc3)=NC23CCCCC3)cc1	n	n	x	n	n	x	x
